# According to PubChem BioAssay AID743356 (Broad Institute, 2014):
# A number with no mark means an inactive call.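 How the source made its calls: active means compounds that cut cell viability with a fitted half-maximal dose no more than twice the top valid dose; inconclusive means flat curve inhibiting 30 to 70%, or a poor fit; inactive means the rest, including any rise in viability.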
# Test: A549 cell cytotoxicity, dose response, cytotoxicity control, luminescence, dry powder, set 10 (AID 743356)
# Settings: CellTiter-Glo ATP luminescence, 72 h; at 26 µM unless noted
row,SMILES,"max inhibition of viability %, active compounds read high"
1,COc1ccc(NC(=O)N2CC[C@@H]3[C@@H](CO)N(C)c4ccc(-c5ccc(F)cc5)cc4[C@@H]32)cc1,-9.64%
2,CC(=O)c1ccc(N2CCN(C(=O)c3ccccc3Cl)CC2)cc1,15.7% [at 0.195 µM]
3,CN1c2ccc(-c3cccc(F)c3)cc2[C@@H]2[C@@H](CCN2C(=O)c2ccc3c(c2)OCO3)[C@@H]1CO,-3.11%
4,CNC(=O)c1ccc(N2CCN(C(=O)c3ccc4c(c3)OCO4)CC2)cc1,-22.9% [at 0.0015 µM]
5,CN1c2ccc(-c3cccc(F)c3)cc2[C@H]2[C@H](CCN2C(=O)c2ccc3c(c2)OCO3)[C@@H]1CO,-9.58%
6,COc1ccccc1NC(=O)N1CC[C@@H]2[C@@H](CO)N(C)c3ccc(-c4ccc(F)cc4)cc3[C@@H]21,13.3% [at 0.0015 µM]
7,CN1c2ccc(-c3cccc(F)c3)cc2[C@H]2[C@H](CCN2C(=O)Nc2ccccc2F)[C@H]1CO,-15.8% [at 23.5 µM]
8,CCC(=O)N1CC[C@@H]2[C@@H](CO)N(C)c3ccc(-c4ccc(F)cc4)cc3[C@@H]21,-5.87% [at 0.09 µM]
9,COCC(=O)N1CC[C@@H]2[C@@H](CO)N(C)c3ccc(-c4cccc(F)c4)cc3[C@@H]21,-10.3%
10,CN1c2ccc(-c3ccc(F)cc3)cc2[C@H]2[C@H](CCN2C(=O)Nc2ccc(F)cc2)[C@H]1CO,18.3% [at 0.05 µM]
11,CN1c2ccc(-c3ccc(F)cc3)cc2[C@H]2[C@H](CCN2C(=O)Nc2cc(F)ccc2F)[C@H]1CO,-3.91% [at 23.5 µM]
12,CC(C)NC(=O)N1CC[C@@H]2[C@@H](CO)N(C)c3ccc(-c4cccc(F)c4)cc3[C@@H]21,14.2% [setting not given]
13,COc1cccc(NC(=O)N2CC[C@@H]3[C@@H](CO)N(C)c4ccc(-c5cccc(F)c5)cc4[C@@H]32)c1,-9.56%
14,CCCCCCCC(=O)N1CC[C@@H]2[C@@H](CO)N(C)c3ccc(-c4cccc(F)c4)cc3[C@@H]21,20.6% [at 0.006 µM]
15,CN1c2ccc(-c3cccc(F)c3)cc2[C@H]2[C@H](CCN2C(=O)Cc2ccccc2)[C@H]1CO,-6.91% [at 23.5 µM]
16,CC(=O)c1ccc(NCCNC(=O)c2ccc3c(c2)OCO3)cc1,9.33% [at 0.0007 µM]
17,CC(=O)c1ccc(N2CCN(C(=O)c3ccc4c(c3)OCO4)CC2)cc1,20.5% [at 0.8 µM]
18,CC(=O)c1ccc(N2CC3(CN(C(=O)c4ccc5c(c4)OCO5)C3)C2)cc1,-11.2% [setting not given]
19,COC(=O)CCCCCCC(=O)N1CC[C@@H]2[C@@H](CO)N(C)c3ccc(-c4cccc(F)c4)cc3[C@@H]21,8.86% [at 6 µM]
20,CN1c2ccc(-c3cccc(F)c3)cc2[C@@H]2[C@@H](CCN2C(=O)c2ccc3c(c2)OCO3)[C@H]1CO,-9.13%
21,CN(C)C(=O)c1ccc(N2CCN(C(=O)c3ccc4c(c3)OCO4)CC2)cc1,10.1% [at 0.1 µM]
22,CN1c2ccc(-c3ccc(F)cc3)cc2[C@H]2[C@H](CCN2C(=O)Cc2cccnc2)[C@H]1CO,13.9% [at 0.0007 µM]
23,CN1c2ccc(-c3cccc(F)c3)cc2[C@H]2[C@H](CCN2C(=O)Cc2cccnc2)[C@H]1CO,-2.44%
24,COc1ccccc1C(=O)N1CCN(c2ccc(C(C)=O)cc2)CC1,13.9% [at 0.012 µM]
25,CC(C)NC(=O)N1CC[C@@H]2[C@@H](CO)N(C)c3ccc(-c4ccc(F)cc4)cc3[C@@H]21,12.6% [at 0.05 µM]
26,CCCNC(=O)N1CC[C@@H]2[C@@H](CO)N(C)c3ccc(-c4ccc(F)cc4)cc3[C@@H]21,-28.2% [at 0.38 µM]
27,CNS(=O)(=O)c1ccc(N2CCN(C(=O)c3ccc4c(c3)OCO4)CC2)cc1,21.4% [at 0.003 µM]
28,COc1ccc(NC(=O)N2CC[C@@H]3[C@@H](CO)N(C)c4ccc(-c5cccc(F)c5)cc4[C@@H]32)cc1,-13.8% [at 0.0235 µM]
29,CN1c2ccc(-c3cccc(F)c3)cc2[C@H]2[C@H](CCN2C(=O)CCCCCCC(=O)O)[C@H]1CO,-12.9%
